# Test results from PMC7862700, “An all-to-all approach to the identification of sequence-specific readers for epigenetic DNA modifications on cytosine”.
# Columns and labels:
# Test in all cases: DAPPL (digital affinity profiling via proximity ligation, sequencing); 10 mM Tris-HCl pH 7.5, 50 mM NaCl, 1 mM DTT, 4% glycerol, room temperature, 30 min; GST-TFs on glutathione beads, 16-mer random dsDNA library, 0.1% formaldehyde crosslink after washing; high values mean tight binding
# [1] = target: T1, FEV (Homo sapiens, UniProt Q99581 1-238); conditions: protein: recombinant; tags: N-terminal GST; dsDNA, one strand shown
# T1 sequence: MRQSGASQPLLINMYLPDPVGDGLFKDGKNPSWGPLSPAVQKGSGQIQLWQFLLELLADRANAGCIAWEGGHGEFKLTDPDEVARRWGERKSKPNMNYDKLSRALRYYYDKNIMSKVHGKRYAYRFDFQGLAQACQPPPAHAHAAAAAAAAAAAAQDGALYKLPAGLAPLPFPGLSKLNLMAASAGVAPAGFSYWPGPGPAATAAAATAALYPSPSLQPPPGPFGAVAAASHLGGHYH
# Procedure, shortened: (§1)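 Binding signal is defined as a hexamer's read frequency for one factor over its frequency for the tag-only sample. To obtain reads, GST-fused human transcription factors were expressed in yeast, captured on glutathione beads, barcoded with DNA and pooled with that sample. Pools met 200 nmole of a 16-mer random double-stranded DNA library in Tris/NaCl/DTT/glycerol buffer for 30 min at room temperature before washing, 0.1% formaldehyde crosslinking, proximity ligation (BsaI/T4 ligase, 1 h, 37 °C), PCR and Illumina NextSeq500 sequencing.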
# [2] = target: ETV5 (Homo sapiens, UniProt P41161 1-510); conditions: protein: recombinant; tags: N-terminal GST; dsDNA, one strand shown
# ETV5, sequence (P41161 whole entry): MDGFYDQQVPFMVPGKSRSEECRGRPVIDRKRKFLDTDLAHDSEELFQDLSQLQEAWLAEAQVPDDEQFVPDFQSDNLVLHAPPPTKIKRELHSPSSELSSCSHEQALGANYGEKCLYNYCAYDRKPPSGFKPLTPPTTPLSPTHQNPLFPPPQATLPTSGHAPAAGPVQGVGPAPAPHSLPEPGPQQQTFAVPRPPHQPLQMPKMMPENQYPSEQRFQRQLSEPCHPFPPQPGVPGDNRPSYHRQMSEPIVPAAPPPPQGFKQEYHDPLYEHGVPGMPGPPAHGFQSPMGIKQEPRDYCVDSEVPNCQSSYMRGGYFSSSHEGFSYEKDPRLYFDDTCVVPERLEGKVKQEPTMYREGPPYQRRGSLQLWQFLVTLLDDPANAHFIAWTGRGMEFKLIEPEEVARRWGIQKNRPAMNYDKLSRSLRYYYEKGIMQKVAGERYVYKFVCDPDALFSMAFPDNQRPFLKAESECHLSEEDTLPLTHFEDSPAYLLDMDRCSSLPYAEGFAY
# Procedure, shortened: as §1
# [3] = target: HSF1 (Homo sapiens, UniProt Q00613 1-529); conditions: protein: recombinant; tags: N-terminal GST; chain copies: 3; dsDNA, one strand shown
# HSF1, sequence (Q00613 whole entry): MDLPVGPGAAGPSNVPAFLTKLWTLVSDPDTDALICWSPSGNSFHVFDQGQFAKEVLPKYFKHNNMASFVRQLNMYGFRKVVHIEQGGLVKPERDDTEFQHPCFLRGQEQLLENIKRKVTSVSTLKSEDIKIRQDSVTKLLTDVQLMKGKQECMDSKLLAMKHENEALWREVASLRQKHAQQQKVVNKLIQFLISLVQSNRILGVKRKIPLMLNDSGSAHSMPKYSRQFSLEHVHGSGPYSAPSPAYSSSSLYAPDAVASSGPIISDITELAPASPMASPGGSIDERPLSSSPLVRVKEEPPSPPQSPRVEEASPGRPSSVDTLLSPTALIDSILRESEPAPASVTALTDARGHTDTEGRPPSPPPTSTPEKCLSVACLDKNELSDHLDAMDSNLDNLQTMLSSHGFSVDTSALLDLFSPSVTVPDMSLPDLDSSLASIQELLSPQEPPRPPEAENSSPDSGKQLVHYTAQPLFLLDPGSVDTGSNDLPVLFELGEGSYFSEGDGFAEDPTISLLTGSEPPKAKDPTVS
# Procedure, shortened: as §1
# [4] = target: T2, SPIC (Homo sapiens, UniProt Q8N5J4 1-248); conditions: protein: recombinant; tags: N-terminal GST; dsDNA, one strand shown
# T2 sequence: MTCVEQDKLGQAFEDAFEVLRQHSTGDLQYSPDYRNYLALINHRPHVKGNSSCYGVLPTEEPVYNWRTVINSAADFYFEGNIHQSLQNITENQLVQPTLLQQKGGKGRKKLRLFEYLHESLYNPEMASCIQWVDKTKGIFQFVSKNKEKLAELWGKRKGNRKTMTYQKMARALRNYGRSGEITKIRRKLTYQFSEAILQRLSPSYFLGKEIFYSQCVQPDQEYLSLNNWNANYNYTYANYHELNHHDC
# Procedure, shortened: as §1
# [5] = target: ELF4 (Homo sapiens, UniProt Q99607 1-663); conditions: protein: recombinant; tags: N-terminal GST; dsDNA, one strand shown
# ELF4, sequence (Q99607 whole entry): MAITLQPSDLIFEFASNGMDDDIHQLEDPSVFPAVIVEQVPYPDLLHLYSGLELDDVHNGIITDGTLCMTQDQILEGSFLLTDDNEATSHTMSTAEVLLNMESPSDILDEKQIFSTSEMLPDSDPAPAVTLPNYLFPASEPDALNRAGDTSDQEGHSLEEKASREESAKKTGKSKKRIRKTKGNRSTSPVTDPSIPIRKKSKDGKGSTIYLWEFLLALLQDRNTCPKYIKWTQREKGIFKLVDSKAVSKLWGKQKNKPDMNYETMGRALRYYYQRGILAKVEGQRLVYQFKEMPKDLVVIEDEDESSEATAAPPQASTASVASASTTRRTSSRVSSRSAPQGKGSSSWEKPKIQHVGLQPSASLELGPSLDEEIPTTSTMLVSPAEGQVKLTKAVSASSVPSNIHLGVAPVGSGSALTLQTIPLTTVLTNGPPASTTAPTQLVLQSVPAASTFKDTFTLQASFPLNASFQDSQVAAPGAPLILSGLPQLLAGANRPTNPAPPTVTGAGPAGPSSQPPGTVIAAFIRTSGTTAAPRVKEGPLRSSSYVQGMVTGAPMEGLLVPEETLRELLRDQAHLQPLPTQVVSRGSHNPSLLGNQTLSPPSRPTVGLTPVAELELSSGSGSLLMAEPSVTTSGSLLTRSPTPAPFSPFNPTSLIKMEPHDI
# Procedure, shortened: as §1
# [6] = target: T3, ELK4 (Homo sapiens, UniProt P28324-2 1-405); conditions: protein: recombinant; tags: N-terminal GST; dsDNA, one strand shown
# T3 sequence: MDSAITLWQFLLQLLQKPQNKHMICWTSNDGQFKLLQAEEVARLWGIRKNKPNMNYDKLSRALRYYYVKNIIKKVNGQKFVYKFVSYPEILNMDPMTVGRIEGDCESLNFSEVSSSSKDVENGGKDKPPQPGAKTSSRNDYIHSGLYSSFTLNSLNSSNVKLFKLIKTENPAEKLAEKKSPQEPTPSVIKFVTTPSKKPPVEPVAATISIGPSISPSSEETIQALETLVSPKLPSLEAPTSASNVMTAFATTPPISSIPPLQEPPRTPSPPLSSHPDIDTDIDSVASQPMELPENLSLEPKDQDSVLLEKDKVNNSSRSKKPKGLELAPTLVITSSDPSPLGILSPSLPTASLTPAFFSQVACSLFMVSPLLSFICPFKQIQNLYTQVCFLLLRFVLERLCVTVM
# Procedure, shortened: as §1
# [7] = target: T4, ETV2 (Homo sapiens, UniProt O00321 1-342); conditions: protein: recombinant; tags: N-terminal GST; dsDNA, one strand shown
# T4 sequence: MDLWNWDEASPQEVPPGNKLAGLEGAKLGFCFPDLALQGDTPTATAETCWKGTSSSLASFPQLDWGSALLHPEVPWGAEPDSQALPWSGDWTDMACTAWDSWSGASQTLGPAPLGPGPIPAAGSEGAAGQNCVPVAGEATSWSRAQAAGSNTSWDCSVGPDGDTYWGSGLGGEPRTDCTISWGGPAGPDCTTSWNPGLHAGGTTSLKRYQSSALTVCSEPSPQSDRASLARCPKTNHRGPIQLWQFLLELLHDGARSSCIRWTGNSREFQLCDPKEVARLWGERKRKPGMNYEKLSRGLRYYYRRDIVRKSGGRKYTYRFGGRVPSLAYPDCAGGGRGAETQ
# Procedure, shortened: as §1
# [8] = target: T5, ELF3 (Homo sapiens, UniProt P78545 1-371); conditions: protein: recombinant; tags: N-terminal GST; dsDNA, one strand shown
# T5 sequence: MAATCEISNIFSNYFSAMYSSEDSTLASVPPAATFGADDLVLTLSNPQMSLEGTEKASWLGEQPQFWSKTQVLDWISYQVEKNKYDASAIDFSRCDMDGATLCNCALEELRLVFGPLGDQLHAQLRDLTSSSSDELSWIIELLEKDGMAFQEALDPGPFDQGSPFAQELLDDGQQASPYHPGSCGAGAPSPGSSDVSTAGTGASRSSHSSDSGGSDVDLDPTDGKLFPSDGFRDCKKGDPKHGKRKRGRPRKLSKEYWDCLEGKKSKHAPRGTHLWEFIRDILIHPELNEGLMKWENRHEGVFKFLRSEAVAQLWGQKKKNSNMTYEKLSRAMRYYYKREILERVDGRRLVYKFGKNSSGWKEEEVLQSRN
# Procedure, shortened: as §1
# [9] = target: CRX (Homo sapiens, UniProt O43186 1-299); conditions: protein: recombinant; tags: N-terminal GST; dsDNA, one strand shown
# CRX, sequence (O43186 whole entry): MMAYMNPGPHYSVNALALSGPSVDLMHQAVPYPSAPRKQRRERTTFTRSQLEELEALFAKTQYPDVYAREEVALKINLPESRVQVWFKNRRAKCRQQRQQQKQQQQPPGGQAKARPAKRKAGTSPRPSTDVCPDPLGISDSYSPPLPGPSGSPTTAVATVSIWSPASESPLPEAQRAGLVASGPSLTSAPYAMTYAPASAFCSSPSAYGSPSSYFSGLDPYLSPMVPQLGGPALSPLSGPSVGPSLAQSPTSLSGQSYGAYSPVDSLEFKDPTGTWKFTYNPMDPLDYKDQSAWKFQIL
# Procedure, shortened: as §1
# [10] = target: ETV1 (Homo sapiens, UniProt P50549 1-477); conditions: protein: recombinant; tags: N-terminal GST; dsDNA, one strand shown
# ETV1, sequence (P50549 whole entry): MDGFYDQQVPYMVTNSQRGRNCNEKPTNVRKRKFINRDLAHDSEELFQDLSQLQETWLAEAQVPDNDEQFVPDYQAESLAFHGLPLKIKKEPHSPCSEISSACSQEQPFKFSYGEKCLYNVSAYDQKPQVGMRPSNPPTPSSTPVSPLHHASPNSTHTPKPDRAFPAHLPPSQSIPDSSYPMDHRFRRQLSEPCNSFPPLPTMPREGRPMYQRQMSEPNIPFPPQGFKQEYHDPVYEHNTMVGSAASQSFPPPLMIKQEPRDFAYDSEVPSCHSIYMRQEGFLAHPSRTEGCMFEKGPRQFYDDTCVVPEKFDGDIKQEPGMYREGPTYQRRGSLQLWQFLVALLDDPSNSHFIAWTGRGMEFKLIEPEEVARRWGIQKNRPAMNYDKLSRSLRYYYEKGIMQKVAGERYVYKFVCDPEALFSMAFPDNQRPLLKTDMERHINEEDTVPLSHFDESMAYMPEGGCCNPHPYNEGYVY
# Procedure, shortened: as §1
sequence,measurement,setting,value
CCACTA,binding signal,[1],"1.08 fold enrichment (6-mer frequency, TF over GST control)"
same,binding signal,[2],"1.12 fold enrichment (6-mer frequency, TF over GST control)"
same,binding signal,[3],"1.08 fold enrichment (6-mer frequency, TF over GST control)"
same,binding signal,[4],"1.11 fold enrichment (6-mer frequency, TF over GST control)"
same,binding signal,[5],"1.11 fold enrichment (6-mer frequency, TF over GST control)"
same,binding signal,[6],"1.06 fold enrichment (6-mer frequency, TF over GST control)"
same,binding signal,[7],"1.14 fold enrichment (6-mer frequency, TF over GST control)"
same,binding signal,[8],"1.1 fold enrichment (6-mer frequency, TF over GST control)"
same,binding signal,[9],"1.12 fold enrichment (6-mer frequency, TF over GST control)"
same,binding signal,[10],"1.03 fold enrichment (6-mer frequency, TF over GST control)"
